# Results filed as inconclusive are left out. A number with no mark means an inactive call. Calls follow the shape of the dose curve; as a rule, active = well fitted inhibition curve with a large enough effect; inconclusive = small, poorly fitted or top-dose-only effect; inactive = flat fitted curve, though single readings scatter.
# Tested on: CP215
# Test: qHTS profiling for inhibitors of Plasmodium falciparum proliferation (AID 504749);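 also: 0% = DMSO vehicle and full inhibition = artemisinin control; nearly all actives have a fitted effect of over 60% in size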
# Conditions: P. falciparum in erythrocytes, SYBR Green DNA, 72 h; series mostly up to 28.7 µM; activity, negative = inhibition: at the top concentration
# Procedure, shortened: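 Each compound contacts P. falciparum-infected red blood cells for 72 h at 37 C; lysis buffer (Tris, EDTA, saponin, Triton X, SYBR Green I) is added and fluorescence measured next morning; values normalized to controls.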
row,Structure (SMILES),"activity, negative = inhibition"
1,COc1cc(S(C)=O)ccc1-c1nc2ncccc2[nH]1 (stereo not given),5.79%
2,CCOc1ccc(S(=O)(=O)O)c2cccnc12,0.0842%
3,NC(=S)NS(=O)(=O)c1ccc(N)cc1,-0.238%
4,C[C@]12CC[C@@H]3c4ccc(OC(=O)c5ccccc5)cc4CC[C@H]3[C@@H]1CC[C@@H]2O,5.09%
5,CC(CCc1ccc(O)cc1)NCC(O)c1ccc(O)cc1 (stereo not given),3.19%
6,FC(F)(F)C(F)(F)C(F)(F)C(F)(F)C(F)(F)C(F)(F)F,-0.947%
7,CN(C)CCOc1ccc(/C(=C(/CCCl)c2ccccc2)c2ccccc2)cc1,-5.84%
8,CNC(=O)OCc1cccc(COC(=O)NC)n1,2.65%
9,NCC[C@H](O)C(=O)N[C@@H]1C[C@H](N)[C@@H](O[C@H]2O[C@H](CN)[C@@H](O)[C@H](O)[C@H]2O)[C@H](O)[C@H]1O[C@H]1O[C@H](CO)[C@@H](O)[C@H](N)[C@H]1O,1.07%
10,NC(N)=O,14.6%
11,CC1CCCCN1CCCOC(=O)c1ccccc1 (stereo not given),-2.19%
12,COC(=O)CCC[N+](C)(C)C,10.6%
13,COC(=O)CC[C@H](N)C(=O)O,-2.86%
14,O=C(OCc1ccccc1)c1ccc(O)cc1,15.7%
15,CC(C)(CO)[C@@H](O)C(=O)NCCC(=O)NCCSSCCNC(=O)CCNC(=O)[C@H](O)C(C)(C)CO,0.322%
16,COC(=O)c1ccccc1O,-2.95%
17,OC[C@H]1O[C@@](CO)(O[C@H]2O[C@H](CO)[C@@H](O)[C@H](O)[C@H]2O)[C@@H](O)[C@@H]1O,2.77%
18,Nc1nccs1,-5.98%
19,c1ccc2ccccc2c1,-9.04%
20,O=S(=O)(O)CCCS(=O)(=O)O,-0.677%

row,Structure (SMILES),"activity, negative = inhibition"
1,O=C1c2ccccc2C(=O)c2c1ccc(O)c2O,2.13%
2,O=C(NNCNNC(=O)c1ccncc1)c1ccncc1,8.57%
3,[O]=[Bi][O]C(=O)[O][Bi]=[O],15.7%
4,C=CCN1CCCC1CNC(=O)c1cc(S(N)(=O)=O)cc(OC)c1OC (stereo not given),0.991%
5,CC(C)[C@H](N)C(=O)OCC(CO)OCn1cnc2c(=O)[nH]c(N)nc21 (stereo not given in full),-8.77%
6,CCCCCCCCCCCCCCCCCC(=O)OC[C@@H](O)[C@H]1OC[C@H](O)[C@H]1O,2.25%
7,CC(=O)[C@H]1CC[C@H]2[C@@H]3C=CC4=CC(=O)CC[C@@]4(C)[C@H]3CC[C@]12C,9.98% [at 12.8 µM]
8,CCCC(=O)O,-3.07%
9,CC1(C)S[C@@H]2[C@H](NC(=O)C3(N)CCCCC3)C(=O)N2[C@H]1C(=O)O,-1.67%
10,CCCCCCCCCCCC(=O)OCC(O)CO (stereo not given),0.77%
11,CCOc1ccc(NC(=S)Nc2ccc(OCC)cc2)cc1,8.21%
12,C[C@H](CCC(=O)O)[C@H]1CC[C@H]2[C@@H]3CC[C@@H]4C[C@H](O)CC[C@]4(C)[C@H]3C[C@H](O)[C@]12C,0.87%
13,CC(C)(COP(=O)(O)OP(=O)(O)OC[C@H]1O[C@@H](n2cnc3c(N)ncnc32)[C@H](O)[C@@H]1OP(=O)(O)O)C(O)C(=O)NCCC(=O)NCCS (stereo not given in full),0.443%
14,O=C(CCCCCCCCCCCCC1CCCC1)Nc1ccc(S(=O)(=O)c2ccc(NC(=O)CCCCCCCCCCCCC3CCCC3)cc2)cc1,-14.8%
15,Nc1nc(=O)n([C@@H]2CS[C@H](CO)O2)cc1F,5.17%
16,O=C(O)CCC/C=C\C[C@@H]1[C@@H](/C=C/[C@@H](O)COc2cccc(C(F)(F)F)c2)[C@H](O)C[C@@H]1O,-14.1%
17,Cc1c(Cl)cccc1Nc1ncccc1C(=O)O,2.57%
18,CC(C)=CCC/C(C)=C/CC/C(C)=C/CC/C=C(\C)CC/C=C(\C)CCC=C(C)C,-3.58%
19,CC(=O)Nc1ccc(OC(C)=O)cc1,-0.551%
20,CC(=O)N[C@@H]1C(O[C@H]2O[C@H](C(=O)O)C(O)[C@H](O)[C@H]2O)[C@H](O)[C@@H](CO)O[C@H]1O[C@@H]1C(C(=O)O)O[C@@H](O[C@H]2[C@H](O)[C@@H](CO)OC(O)[C@@H]2NC(C)=O)[C@H](O)[C@H]1O (stereo not given in full),-0.361%

# From PubChem BioAssay (NCATS)
